Screen size: about 68,000 compounds; about 2,700 (4%) showed an effect of 50% or more. The entries come from a sample that favours strong results as a whole.

This assay has as its system Plasmodium berghei. Put plainly: Screen against P. berghei liver stage (PbLuc), transformed with Luciferase, at 2uM. It counts as functional, HepG2. The following applies: tested at 2 uM.
For `Cc1[nH]ncc1C(=O)N1CCCC(c2ccn[nH]2)C1` (centres undefined), the INHIBITION was -1.46%.
For `CC1CN(C)c2ccccc2CN1C(=O)c1cc(C#N)cn1C` (centres undefined), the INHIBITION was 3.49%.
As to `Cc1cnn(CC2CCCN2Cc2ncc(-c3ccc(F)cc3)o2)c1` (centres undefined), the INHIBITION was 10.52%.
To `Cc1ccc(CN2CCCC23CCN(S(=O)(=O)c2ccccc2)C3)o1` (centres undefined) belongs -30.74%.
To `COCCN1C(=O)CC(N2CCN(c3ccc(F)cc3)CC2)C1=O` (centres undefined) belongs 39.9%; to `COCCc1noc(CNC(C)(CO)C2CCCCC2)n1` (centres undefined), 65.79%; to `Nc1nc2c(c(NCc3nccs3)n1)CCN(CC1CCCC1)CC2`, -1.29%.
Then `COc1cccc2c1OCC(CNC(=O)Cc1cnccn1)C2` (centres undefined), with -20.89%; and `CCn1cnnc1CCNC(=O)c1ccc(F)c(Br)c1`, with 2.9%; and `CCCn1nnnc1CN(c1ccc(C)cc1)C(C)C`, with 7.67%.
Turning to `Cc1noc(CN2CCCC(Cn3nc(C)nc3C)C2)n1` (centres undefined), the INHIBITION was 72.31%.
To `O=C(c1ccc(F)cc1F)N1CCN(C(=O)C2CCCCC2)CC1` belongs 16.54%; to `CC(C)CCN(C(=O)c1cc2c([nH]c1=O)CCCC2=O)C1CC1`, 0.12%; to `O=C(CN1CCCC1)N1CCCC(CNS(=O)(=O)Cc2ccccc2)C1` (centres undefined), -4.77%.
As to `CCN1CC2(CC1=O)CN(C(=O)c1ccsc1)CCN(C(=O)N(C)C)C2` (centres undefined), the INHIBITION came to 26.44%.
To `CC(C)c1nc2n(n1)CC(NCc1nnc(C3CC3)o1)CC2` (centres undefined) belongs -30.61%; to `Cc1cc(Br)c(O)c(-c2nc(N3CCCCC3)sc2C)c1`, 14.95%; to `COc1c(CNCc2ccc(C(=O)N(C)C)cc2)c(C)nn1C`, -11.71%.
To `Cn1nccc1-c1nc2c(cc1C(=O)O)CCN(C(=O)C1CC1)CC2` belongs -28.2%.
Consider `NC(=O)C1(Cc2ccc(-c3ccccc3)cc2)CCNC1` (centres undefined), for which the INHIBITION was 9.18%.
With `Cc1nn(C)c2cn(C(C)C(=O)NCc3ccncc3)nc12` (centres undefined), the INHIBITION amounted to 22.13%.
Regarding `Cn1cc(S(=O)(=O)Nc2ccc3[nH]c(C4CCC4)nc3c2)cn1`, the INHIBITION is recorded as 48.21%.
To `Cc1ccc2c(c1)c(CNC(=O)C1CCN(C(=O)C3CC3)CC1)nn2C` belongs -13.72%; to `CC(=O)N1CCC(c2cnc(-c3c(C)nn(C)c3C)cn2)CC1`, 34.06%; to `Cc1ncnc2c1CCN(CC1CCOC1)CC2` (centres undefined), 8.73%.
Then `CC[C@H]1N(CC2CCC2)CCC[C@]12CCC(=O)N2Cc1ccncc1`, with 65.54%; and `COc1ccnc(N2CCN(C(=O)Cc3ccsc3)CC2)n1`, with 25.61%.
To `CCOC(=O)N1CCN(c2nc(NC3CC3)c3ccccc3n2)CC1` belongs 27.85%; to `COCCN1CCCC2(CCN(c3nccc4ccccc34)C2)C1=O` (centres undefined), 50.61%; to `CCCc1nc(CN(CC)Cc2ccc(S(C)(=O)=O)cc2)no1`, -5.31%.
Take `CCN(CCn1cccn1)Cc1nc(-c2cccs2)oc1C`: the INHIBITION is -9.1%.
For `CN(C(=O)COCc1ccccc1)C1CCN(CC2CCOC2)CC1` (centres undefined), the INHIBITION stood at -11.88%.
Regarding `CC1CCc2nc(O)c(C(=O)NCCCN3CCN(C)CC3)cc2C1` (centres undefined), the INHIBITION worked out at 68.39%.
To `COCCN1CC[C@H]2CN(c3cc(OC)ncn3)C[C@@H]2C1=O` belongs -25.53%.
Then `CC(=O)NC(Cc1c[nH]c2cc(F)ccc12)C(=O)Nc1nncs1` (centres undefined), with 59.94%; and `CC(C)=CCN1C[C@@H]2CC[C@H]1CN(C(=O)c1ccc3c(c1)OCO3)C2`, with 34.98%.
Then `Cc1cc(C)n(CC2CN(CC(=O)NCc3ccccn3)CCO2)n1` (centres undefined), with -12.05%; and `CSc1nccc(N2CCC(NCc3ccc4c(c3)OCO4)CC2)n1`, with 46.95%; and `O=c1cc(-c2cccnc2)nc(-c2ccc(CN3CC[C@H](O)C3)cc2)[nH]1`, with 39.51%.
For the compound `CN(Cc1ccc(F)cc1F)Cc1cc2c(cc1Br)OCCO2`, the INHIBITION amounted to 45.66%.
As for `O=C1CC(N2CCN(c3ccccc3O)CC2)C(=O)N1Cc1cccs1` (centres undefined), the INHIBITION is reported as 19.62%.
For the compound `Cn1cnc2ccc(NC(=O)CCCn3cccn3)cc2c1=O`, the INHIBITION is recorded as 25.61%.
Take `O=C(C1CC1)N1CC2(CCNCC2)C1`: the INHIBITION amounted to 60.6%.
For `CCc1nc(CS(=O)(=O)Cc2noc(C3CC3)n2)cs1`, the INHIBITION is -18.58%.
Then `O=C(C1CC1)N1CCC(O)(CN2CCN(c3ccccc3)CC2)C1` (centres undefined), with 0.64%; and `CC(C)c1n[nH]c(C(=O)Nc2ccccn2)c1Br`, with 78.42%; and `Cc1cc(C)n(C2CN(CC(O)c3ccc(F)cc3)C2)n1` (centres undefined), with -26.11%.
To `COc1ncc(-c2ccc(O)cc2)c(OC)n1` belongs 24.44%; to `COCCN1CCCC1c1ccnc(-c2ccccc2)n1` (centres undefined), 14.3%.
To `CC(=O)N(Cc1ncc(C)o1)C1CCN(CCc2cccs2)C1` (centres undefined) belongs 64.16%; to `COCCN1CCC2(CCN(C(=O)c3ccc(F)cc3)CC2)C1=O`, 4.59%; to `COC(=O)C(C)(C)NC(=O)c1cnc(Cc2ccc(F)cc2)s1`, -32.82%.
On to `CCn1cc(CN2CCc3nc(N4CCOCC4)nc(O)c3CC2)cn1`, for which the INHIBITION turned out to be 7.86%.
To `Cc1cccc(CNC2CCCc3c2cnn3C)c1` (centres undefined) belongs 51.21%.
For the compound `O=C(Cc1cccs1)N1C[C@H]2CC[C@@H](C1)N(Cc1ccccn1)C2=O`, the INHIBITION is reported as 14.63%.
Regarding `Cc1ccccc1C(=O)NCC(O)c1ccc(F)c(F)c1` (centres undefined), the INHIBITION was found to be 60.13%.
For `CCc1noc(-c2ccc(SCC(=O)O)nc2)n1`, the INHIBITION is on record as 47.9%.
To `OC1(CN2CCOC(Cn3cccn3)C2)CCCCC1` (centres undefined) belongs -1.88%.
Turning to `COCCN(CC(F)F)c1cc(COC)nc2ncnn12`, the INHIBITION amounted to 69.52%.
Then `CC(c1nc(C2CC2)no1)N1CCN(Cc2ccsc2)CC1` (centres undefined), with 5.72%; and `COc1ccc(CN2CCC3(CC(=O)N(c4cccc(F)c4)C3)C2)cc1` (centres undefined), with 40.4%.
Then `O=C(NCCn1ccnc1)N1CCN(Cc2ccco2)CC1`, with 54.28%; and `CCC[C@H]1CN(Cc2cc(C#N)n(C)c2C)C[C@@H]1NS(=O)(=O)CC`, with 35.26%.
For `CCc1ccc(C2CC(=O)Nc3cc(NS(C)(=O)=O)ccc32)o1` (centres undefined), the INHIBITION turned out to be -24.85%.
Take `Cc1cnn(C2CCCN(C(=O)c3cn(-c4ccccc4)nc3C)C2)c1` (centres undefined): the INHIBITION is 86.75%.
With `CN(C)S(=O)(=O)N1CCC(Oc2ccc(C#N)cn2)CC1`, the INHIBITION is 31.38%.
Take `Cc1nc(NCCC23CCCN2CCC3)cc(C2CCCNC2)n1` (centres undefined): the INHIBITION is 55.66%.
As for `O=C(O)c1cc2c(nc1N1CCOCC1)CCN(C1CCOC1)CC2` (centres undefined), the INHIBITION is listed as -51%.
As to `CNS(=O)(=O)CCCN1CCCN(Cc2ccccc2)CC1C` (centres undefined), the INHIBITION was 32.03%.
To `CC(C)CC(C)NCCCN1CCCN(C)CC1` (centres undefined) belongs 19.13%; to `NS(=O)(=O)c1ccc(F)c(C(=O)NCCSc2ccccn2)c1`, 32.97%.
As to `CC(C)(C)n1ncc2c(=O)[nH]c(N3CCN(CCO)CC3)nc21`, the INHIBITION stood at 40.47%.
Consider `COc1ccc(CNC(=O)NCCc2csc(C)n2)cn1`, for which the INHIBITION was -33.61%.
Then `Cc1cc(C)c(C(=O)N2CCc3c(ncn3CCc3ccccc3)C2)[nH]1`, with 0.51%; and `COc1ccc(CNC(=O)NC2CCC(O)CC2)c(C(F)(F)F)c1` (centres undefined), with 24.83%; and `CCn1ccnc1CN1CCNCC1C` (centres undefined), with -47.18%.
For the compound `COc1cccc(-n2nnc(C(=O)N3CCN(C)CC3C)c2C)c1` (centres undefined), the INHIBITION is 89.42%.
Then `O=C(NC1CCCN(c2ccccc2Cl)C1)c1ccc(=O)[nH]n1` (centres undefined), with 42.88%; and `CN(C)S(=O)(=O)N1CC[C@]2(O)CCN(c3ncccn3)C[C@@H]2C1`, with 13.51%.
Then `COCC(=O)N1CCC2(CCN(Cc3ccc(C)cc3)CC2)CC1`, with -4.2%; and `CCS(=O)(=O)N1Cc2c(Cn3cccc3)nn(C(C)C)c2C1`, with -24.79%.
To `CCc1cccc(NS(=O)(=O)c2cc(C)c(C(=O)O)s2)c1` belongs 58.69%; to `Cc1nc2ccccn2c1CN(Cc1cccnc1)CC1CCCO1` (centres undefined), 41.76%.
Regarding `Cc1cc(C)nc(N2CCC(c3cc(CCO)[nH]n3)C2)n1` (centres undefined), the INHIBITION worked out at -92.86%.
To `COCCc1noc(CN2CC(n3nc(C)cc3C)C2)n1` belongs 65.39%.
Consider `OC1(Cn2ccc3ncccc32)CCN(Cc2ccccc2F)CC1`, for which the INHIBITION was 22.81%.
To `O=C(C1CCCC1)N1C[C@@H]2CCN(c3cccnc3)C[C@@H]2C1` belongs -3.25%; to `CN1CCCN(C(=O)c2cccc(S(=O)(=O)NCC3(C)COC3)c2)CC1`, -35.07%.
In the case of `O=C(c1ccc(-c2nc[nH]n2)cc1)N1CCOC(C(F)(F)F)C1` (centres undefined), the INHIBITION is 50.91%.
Regarding `COc1ncccc1CNCc1c(C)nn(C)c1N1CCOCC1`, the INHIBITION was found to be 40.24%.
To `O=C(NCc1cn2cccnc2n1)C1CC(=O)N(Cc2ccccn2)C1` (centres undefined) belongs 56.79%; to `Cn1cccc1C(=O)N1CCc2ncnc(C3CC3)c2CC1`, 11.72%; to `COc1cc2cc(C(=O)NCC(=O)O)n(C)c2c(OC)c1OC`, 16.47%.
Then `CN(Cc1ccoc1)C(=O)CN1C(=O)OC(C)(C)C1=O`, with 0.85%; and `NC(=O)C(NC1CCN(CC2CCCCC2)CC1)c1ccc(F)cc1` (centres undefined), with 65.76%.
Take `Cc1cccc(CN2C[C@@H]3CC[C@H]2CN(Cc2[nH]cnc2C)C3)n1`: the INHIBITION worked out at 25.68%.
In the case of `Cc1nccc(NCc2cncc3c2CCN(CC2CC2)C3)n1`, the INHIBITION is reported as 25.86%.
In the case of `COc1cc(NC(=O)c2ccc(CN3CC[C@H](O)C3)cc2)cc(OC)c1`, the INHIBITION amounted to 20.71%.
Then `Cc1ccc2cccc(Oc3nc(C)c(C(=O)O)s3)c2n1`, with 27.11%.
Then `Cc1cc(CN2CCc3nn(C)c(=O)cc3C2)no1`, with 22.34%.
Then `Cc1noc2nc(C3CCCN(Cc4ccncc4)C3)cc(C(F)F)c12` (centres undefined), with 63.66%; and `Cc1ccc(OCCN(C)S(=O)(=O)c2cnn(C)c2)cc1`, with 31.54%.
With `CN(Cc1ccsc1)C(=O)Nc1ccc(S(C)(=O)=O)cc1`, the INHIBITION is given as -12.75%.
Then `COc1ccc2c3c1CN(C(C)=O)CC3=CC(C)(C)CO2`, with 22.01%.

The record behind these values is ChEMBL document CHEMBL4513216, “Probing the Open Global Health Chemical Diversity Library for Multistage-Active Starting Points for Next-Generation Antimalarials” (ACS Infect Dis, 2020).
